# In PubChem BioAssay AID624114 (Johns Hopkins Ion Channel Center, 2012):
# Out of some 4,000 compounds screened, about 15 (0.4%) were called active.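 The calls were made as follows: active = calcium fluorescence ratio, averaged over duplicates, at least 3 SD of the buffer-well ratio, meaning a nonspecific response in receptor-free cells; inactive = the rest.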 Only a sample is shown.
# Assay: calcium response in parental HEK293 cells, primary screen, counter-screen for MrgX1 allosteric activator project, cell-based, Fluo-4 calcium flux, duplicate (AID 624114);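 also: untransfected parental HEK293 lacking MrgX1 used as counterscreen for MrgX1 allosteric activators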
# Conditions: Fluo-4 fluorescence ratio, at 10 µM
row,SMILES,outcome
1,Cc1ccnc(NC(=O)C(C)N2C(=O)c3ccccc3C2=O)c1 (stereo unspecified),inactive
2,CCC(C)c1ccccc1N1CC(C(=O)N2CCN(S(=O)(=O)c3ccc(F)cc3)CC2)CC1=O (stereo unspecified),inactive
3,Cc1ccc(Nc2nc(-c3ccc(O)cc3O)cs2)nc1,inactive
4,CCC(C)Sc1nc(C)nc2c1c(=O)n(C)c(=O)n2C (stereo unspecified),inactive
5,Cc1ccnc(-n2sc3ccccc3c2=O)n1,inactive
6,CCOC(=O)C1=C(O)CSC1=Nc1cccc(Cl)c1,inactive
7,COCc1nnc(NC(=O)c2ccc3c(c2)OCO3)s1,inactive
8,CC1(C(=O)O)CCC(C(=O)Nc2ccc(Cl)c(Cl)c2)C1(C)C (stereo unspecified),inactive
9,CC(C)CNc1ncnc2c1cnn2Cc1ccc(Cl)cc1,inactive
10,CCc1ccc(N(CC(=O)Nc2sc3c(c2C(=O)OC)CCCC3)S(C)(=O)=O)cc1,inactive
11,OCCn1c(-c2ccccc2)csc1=Nc1ccccc1,inactive
12,CCOc1ccc(NC(=O)CCNC(=O)c2ccc(Br)cc2)cc1,inactive
13,Cc1ccc(C(C(=O)NC2CCCCC2)N(C(=O)c2csnn2)C2CC2)o1 (stereo unspecified),inactive
14,COc1ccc(-c2cc(C(F)(F)F)nc(S(C)(=O)=O)n2)cc1OC,inactive
15,O=C(C1CCN(S(=O)(=O)c2cnc[nH]2)CC1)N1CCN(Cc2ccc3c(c2)OCO3)CC1,inactive
16,O=C(Nc1cccc(Cl)c1)c1cncn1-c1ccc(F)cc1,inactive
17,Cc1nonc1C1CCCN1Cc1nc(-c2ccc(F)cc2F)oc1C (stereo unspecified),inactive
18,Cc1ccc2c(C)c(C(=O)N(C)CCC3CCCCO3)oc2c1C (stereo unspecified),inactive
19,O=C(CN1CCN(c2ccc(Cl)cc2)CC1)N1CCCC1,inactive

row,SMILES,outcome
1,COc1cc2c(cc1O)C(SC)=NC(C)(C)C2,inactive
2,FC(F)Oc1ccc(NC(=S)NCc2ccco2)cc1Cl,inactive
3,COc1ccc(Nc2nnc(C)c3ccccc23)cc1,inactive
4,Cc1c(C)c2c(OCC(=O)N[C@@H](C(=O)O)c3ccccc3)cc3c(c2oc1=O)CCC(C)(C)O3,inactive
5,CCSc1nsc(NC(=O)Nc2cccc(C(C)=O)c2)n1,inactive
6,Cc1c(C(=O)N2CCN(c3ccc(F)cc3)CC2)oc2c1C(=O)CCC2,inactive
7,O=C(c1cccc(S(=O)(=O)Nc2ccccc2Cl)c1)N1CCN(C(=O)c2ccco2)CC1,inactive
8,O=C(Cn1c(-c2cncs2)nc2ccccc21)NC1CCCC1,inactive
9,CC1(C)CC2CC(C)(CN2c2ncnc3ccc(Br)cc23)C1 (stereo unspecified),inactive
10,CCOC(=O)c1c(NC(=O)CSc2cn(CC)c3ccccc23)sc2c1CCC2,inactive
11,O=C(O)CSC(NC(=O)c1cccnc1)(C(F)(F)F)C(F)(F)F,inactive
12,CCOC(=O)N1CCN(C(=O)COCc2cc(-c3ccc4c(c3)OCO4)on2)CC1,inactive
13,COc1ccc(C(=O)Nc2c(N)nc(SCC(=O)N3CCC(C)CC3)[nH]c2=O)cc1OC,inactive
14,CCOc1cc(-c2conc2N)cc(OCC)c1OCC,inactive
15,O=C1CCCN1CCCNC(=S)Nc1ccc(F)c(Cl)c1,inactive
16,COc1ccc(C(=O)NNC(=S)NC(=O)c2ccccc2)cc1,inactive
17,Nc1ccc(Oc2ccc(Cl)cc2)cc1,inactive
18,CN(CC(=O)Nc1ccccc1Cl)C(=O)COc1cccc2c1OC(C)(C)C2,inactive
19,CCOc1ccc2nc(/N=C/c3nc(-c4ccccc4)oc3O)sc2c1,inactive

row,SMILES,outcome
1,FC(F)(F)c1cc(-c2cccs2)nc(NCc2ccco2)n1,inactive
2,O=C(CSc1c2c(nc3ccc(Cl)cc13)CCCC2)NCc1ccco1,inactive
3,COc1ccc(Nc2nc(-c3cccnc3)nc3ccccc23)cn1,inactive
4,CN(C)CCn1c(=S)[nH]c2ccc(Cl)cc2c1=O,inactive
5,COC(=O)c1sccc1NS(=O)(=O)c1ccc(F)cc1F,inactive
6,COc1ccc2c(c1)OC(O)(C(F)(F)C(F)F)CC2=O (stereo unspecified),inactive
7,CC(C)NC(=S)Nc1cccc2cnccc12,inactive
8,C=CCNC(=O)c1cc(-c2ccccc2O)on1,inactive
9,O=C(Nc1ccccc1N1CCCCC1)c1ccc2nccnc2c1,inactive
10,Cc1ccc2c(c1)c1ncnc(N3CCc4ccccc4C3)c1n2C,inactive
11,CCc1ccc2nc3sc(C(=O)Nc4nnc(CC)s4)c(N)c3cc2c1,inactive
12,COc1ccc(C(=O)NC(=S)NNC(=O)c2c(-c3ccccc3)noc2C)cc1,inactive
13,COc1ccccc1N(CC(=O)N1CCCCC1)S(=O)(=O)c1ccccc1,inactive
14,CC(C)OCCCNc1ncnc2c1[nH]c1ccc(F)cc12,inactive
15,COc1cc(CCC(=O)Nc2ccncc2Cl)cc(OC)c1OC,inactive
16,CCCc1[nH]nc2c1C(c1ccc(Br)s1)C(C#N)=C(N)O2 (stereo unspecified),inactive
17,O=C(Cc1ccccn1)c1ccc(O)cc1O,inactive
18,Cc1cccn2c(=O)c(/C=C3\SC(=S)N(CC(C)C)C3=O)c(NCCCOC(C)C)nc12,inactive
